Experimental findings from PubChem BioAssay AID686970 (National Center for Advancing Translational Sciences (NCATS), 2013) are described below.

Each structure is given as a SMILES string. The campaign covered roughly 360,000 compounds. About 6,000 (1.7%) were called active. A call without a number means that no potency is given here. Inconclusive results (about 8%) are left out. The call rests on the fitted dose curve; in most records, active means well fitted cell-killing curve with a large enough effect; inconclusive means small, poorly fitted or top-dose-only effect, or effect the other way; inactive means flat fitted curve, though single readings scatter. Many of the other results were omitted from the sample, so actives are more common in it than they were.
Potency means the concentration at half of the fitted maximal effect.

A short description of this assay: qHTS for induction of synthetic lethality in tumor cells producing 2HG: qHTS for the HT-1080-NT fibrosarcoma cell line.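 Further: NT is the 2HG producing partner of a matched IDH1 knockdown line; nearly all actives have a fitted effect of over 55% in size.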 As to conditions: HT-1080-NT fibrosarcoma viability, CellTiter-Glo ATP luminescence, 48 h; series mostly up to 46.1 µM. The gist of the method:
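Viability by CellTiter-Glo luminescence after 48 h compound exposure at 37C of HT-1080-NT cells (750/well, RPMI, 5% FBS). % activity scaled between DMSO wells and medium-only wells, then curve-fitted and categorized by curve class.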
On the technique in general: qHTS replaces the single test concentration by a dilution series.
For the compound `O=C(NC1C2CC3CC(C2)CC1C3)c1ccc(N2CCNCC2)c([N+](=O)[O-])c1` (stereo not drawn), the Potency entry is “inactive”.

In the case of `CCCCCCCCCCOC(=O)Cn1c(COc2cccc(OC)c2)[n+](C)c2ccccc21`, the Potency result is “inactive”.

Take `N/C(=N/O)c1cccn1Cc1ccccc1[N+](=O)[O-]`: the Potency result is “inactive”.

Turning to `CC1(Cc2ccccc2C#N)C(=O)Nc2ccc(-c3ccc4[nH]ccc4c3)cc21` (stereo not drawn), the Potency was 7.31 µM (active).

For the compound `COc1ccc(CCNC(=O)Cc2ccc(C)cc2)cc1OC`, the Potency result was “inactive”.

With `COc1cccc(/C=N/NC(=O)c2[nH]nc3c2CCc2ccccc2-3)c1O`, the Potency is 2.59 µM (active).

Turning to `Brc1ccc2nc(N3CCCC3)sc2c1`, the Potency result is “inactive”.

For `CC(C)Nc1ncnc2c1ncn2[C@H]1CN(Cc2ccncc2)C[C@@H](CO)O1`, the Potency result was “inactive”.

On to `O=C(Nc1ccc(Cl)cc1)c1csc([C@H]2C[C@H](O)[C@@H](CO)O2)n1`, for which the Potency entry is “inactive”.

In the case of `COc1ccc(S(=O)(=O)N2CCC(C(=O)NCc3ccco3)CC2)cc1C`, the Potency result is “inactive”.

`Cc1nnc(SC(C)C(=O)c2c[nH]c3ccccc23)n1C1CC1` (stereo not drawn): the Potency entry is “inactive”.

In the case of `Cc1cc2c3ccccc3[nH]c(=O)n2n1`, the Potency result is “inactive”.

For `Cn1nccc1NC(=O)Nc1ccc(OC(F)(F)F)cc1`, the Potency entry was “inactive”.

Consider `Cn1c(CC(=O)NNC(=O)c2ccccc2F)nc2ccccc21`, for which the Potency result is “inactive”.

Take `O=C(Nc1ccc(N2C(=O)c3cccc4cccc(c34)C2=O)cc1)c1ccc(N2CCCCC2)c([N+](=O)[O-])c1`: the Potency entry was “inactive”.

For the compound `CN(Cc1ccccc1)C(=O)CCC1CCN(C(=O)c2ccco2)CC1`, the Potency entry was “inactive”.

Take `O=C(NCc1ccccc1Cl)c1csc([C@@H]2O[C@H](CO)[C@@H](O)[C@H]2O)n1`: the Potency entry is “inactive”.

`COC(=O)C1(C(=O)OC)C[C@H](c2ccccc2)N(Cc2ccccc2OC)[C@@H]1c1ccccc1`: the Potency result was “inactive”.

Take `COC(=O)C[C@@H]1C=C[C@@H](NC(=O)c2ccc3c(c2)OCO3)[C@@H](CO)O1`: the Potency entry was “inactive”.

`O=c1[nH]c2cccnc2n(CCNc2ncc(C(F)(F)F)cc2Cl)c1=O`: the Potency result is “inactive”.

Take `O=C(N/N=C/c1ccccc1O)C1CCCC1`: the Potency result was “inactive”.

In the case of `O=C(NC1CCCCC1)C(c1cc2ccccc2o1)n1c(=O)c(-c2ccco2)nc2ccccc21` (stereo not drawn), the Potency result was “inactive”.

As to `CC(=O)NC(c1ccccc1)c1nc(-c2ccccc2C)cs1` (stereo not drawn), the Potency result was “inactive”.

As to `CC1(Oc2ccc(Cl)cc2)CCN(Cc2csc3ccccc23)C1` (stereo not drawn), the Potency result was “inactive”.

Regarding `O=C1NC[C@H](CCCCN2C[C@H](Cc3ccc(O)cc3)N(CCc3ccccc3)C(=O)C2=O)N(CCc2ccccc2)C1=O`, the Potency result is “inactive”.

In the case of `O=C(Nc1cccc2ccccc12)NC1CC1`, the Potency entry is “inactive”.

For `O=C(Nc1cccc(C(F)(F)F)c1)c1ccc(N2CCNCC2)c([N+](=O)[O-])c1`, the Potency was 16.4 µM (active).

As for `CCCCCCN1CCN(C2CN(Cc3cn(Cc4ccc(F)cc4)nn3)S(=O)(=O)C2)CC1` (stereo not drawn), the Potency result is “inactive”.

On to `COc1ccc(-c2cc(C(=O)NCCCN3CCOCC3)no2)cc1`, for which the Potency entry was “inactive”.

Regarding `COc1ccc(NC(=O)C2Cc3c(-c4cccc(NC(C)=O)c4)ccnc3O2)cc1OC` (stereo not drawn), the Potency result was “inactive”.

Regarding `CCOC(=O)C1CCCN(C(=O)c2cc(-c3cccs3)oc2C)CC1` (stereo not drawn), the Potency entry was “inactive”.

Consider `O=C(COC(=O)c1ccc(S(=O)(=O)N2CCCCCC2)cc1)Nc1ccccc1C(F)(F)F`, for which the Potency entry is “inactive”.

As for `Cc1cc(NC(=O)CCC(=O)N(c2ccccc2)C(C(=O)NC2CCCC2)c2ccncc2)no1` (stereo not drawn), the Potency entry is “inactive”.

Consider `O=[N+]([O-])c1c(NCCO)cc(Sc2nc3ccccc3s2)c2nonc12`, for which the Potency is 5.62 µM (active).

Take `c1ccc(-c2nnc(N3CCOCC3)c3ccccc23)cc1`: the Potency entry is “inactive”.

On to `NC(=O)c1ccccc1N(Cc1ccccc1)S(=O)(=O)c1ccccc1`, for which the Potency result is “inactive”.

With `O=C1C(Cl)=C(Oc2ccccc2)C(=O)c2ccccc21`, the Potency is 4.11 µM (active).

Take `Oc1c(Cl)cc(Cl)c(Cl)c1Cc1c(O)c(Cl)cc(Cl)c1Cl`: the Potency is 5.8 µM (active).

As to `COc1ccc(CC(N)c2csc(NC(=O)Cc3ccccc3)n2)cc1` (stereo not drawn), the Potency is 23.1 µM (active).

As to `O=C(NCCc1cccc(F)c1)C1CC(O)CN1C(=O)Nc1ccccc1` (stereo not drawn), the Potency entry was “inactive”.

As for `COc1ccc(CNC(=O)C(Cc2ccccc2)n2cccc2)cc1` (stereo not drawn), the Potency result was “inactive”.

As for `CC1(C(=O)NCc2ccccc2)CSCC(=O)N1CCCn1ccnc1` (stereo not drawn), the Potency entry is “inactive”.

Consider `O=C(NCc1ccccc1)C1c2ccccc2OCC(=O)N1CCCN1CCOCC1` (stereo not drawn), for which the Potency entry is “inactive”.

For `COc1ccc(OC)c(NC(=O)N[C@H](Cc2ccccc2)C(=O)NN)c1`, the Potency entry is “inactive”.

`CCOC(=O)[C@]12CCCC=C1N(Cc1ccc3c(c1)OCO3)C(=O)[C@H](CC(=O)N1CCN(C(=O)c3ccco3)CC1)C2`: the Potency result was “inactive”.

As for `CC(=O)Nc1cc(-c2ccccc2N(C)C)cn2c(-c3ccc(F)c(Cl)c3)cnc12`, the Potency was 29.1 µM (active).

In the case of `O=C(NOCc1ccccc1)c1cccc([N+](=O)[O-])c1`, the Potency entry is “inactive”.

For `Cc1cc(C)c(S(=O)(=O)NN=C2c3ccccc3[C@H]3Cc4csc[n+]4[C@@H]23)c(C)c1`, the Potency entry is “inactive”.

Regarding `COc1cc(SC#N)ccc1N=Cc1c(C)[nH]n(-c2ccc(C)cc2)c1=O`, the Potency is 25.9 µM (active).

`O=Nc1c(O)cc(O)c2ccccc12`: the Potency entry is “inactive”.

Consider `C[C@@H]1CN([C@@H](C)CO)C(=O)CCCn2nncc2CO[C@H]1CN(C)Cc1ccc(C(F)(F)F)cc1`, for which the Potency result was “inactive”.

As for `C#CCNC(=O)C[C@@H]1C[C@@]2(C(=O)OCC)CCCC=C2N(Cc2ccco2)C1=O`, the Potency entry is “inactive”.

For `CCOC(=O)C1(C)CCCN(C(=O)c2ccc(F)c(Cl)c2)C1` (stereo not drawn), the Potency entry is “inactive”.

`COC(=O)[C@]12CCCCC=C1N(Cc1ccco1)C(=O)[C@H](CC(=O)NCC1CCCCC1)C2`: the Potency result was “inactive”.

Regarding `C#Cc1cc(N2CCN(C(=O)c3ccoc3)CC2)n2nc(-c3cccc(Cl)c3)cc2n1`, the Potency was 14.6 µM (active).

`Fc1cccc(Cc2c(-c3cccc(Cl)c3)nc3ccc(Br)cn23)c1`: the Potency result was “inactive”.

Regarding `COc1ccc(CS(=O)/C(Cl)=C(/Cl)C(=O)Nc2ccc(OC)nc2)cc1` (stereo not drawn), the Potency was 1.3 µM (active).

Take `O=C(NC1CCCC1)C1c2ccccc2OCC(=O)N1Cc1ccccc1` (stereo not drawn): the Potency entry is “inactive”.

Consider `Cc1cccc(C)c1NC(=O)CN(C)C(=O)CCC(=O)c1ccccc1`, for which the Potency entry is “inactive”.

Consider `O=C(COC(=O)Cc1ccc(Cl)cc1Cl)NCc1ccco1`, for which the Potency entry is “inactive”.

For the compound `O=C(NCCOc1ccccc1)N1[C@H]2CC[C@@H]1C=C(c1ccc(F)cc1OCc1ccccc1)C2`, the Potency result was “inactive”.

In the case of `C[C@@H]1CN([C@@H](C)CO)C(=O)c2cc(Br)cnc2O[C@@H]1CN(C)C(=O)C1CCCCC1`, the Potency result is “inactive”.

`CC1(C(=O)NCc2ccccc2)CN(S(C)(=O)=O)CC(=O)N1CC(F)(F)F` (stereo not drawn): the Potency result was “inactive”.
